Assay outcomes (PubChem BioAssay)
HSF1 inhib: HSF1 inhibition | 300,000 compounds, 0.77% hits | NIH3T3-HGL HSE-luciferase, MG132-induced, luminescence 8 h; stronger effect = lower value | AID 2098 | activity change, negative = inhibition, % at 7.5 µM (by protocol);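 active = more than half of replicate wells show activity change below -50%, luminescence cut by over half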;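 note: luciferase reports HSF-1 transcriptional activity via heat shock element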
esBAF inh: SWI/SNF esBAF complex inhibition; mouse ES cells, Bmi1-luciferase knock-in reporter, 24 h; 100% = twice the neutral-well signal; reporter increase, % at 12.5 µM; 350,000 compounds, 2% hits; in the data active = activation above about 40%;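 note: a rise in the Bmi1 reporter signal indicates esBAF inhibition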
HSF-1 act: increases HSF-1 driven luciferase reporter signal. AID 504408. NIH3T3-HGL HSF-1 luciferase reporter, MG132, 8 h; 100% = twice DMSO control signal. 300,000 compounds, 1.7% hits. activation, % at 9 µM;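 active = mean replicate activation of at least 50% with a set share of replicates each reaching 50%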
Vif inh: blocks HIV Vif function. 340,000 compounds, 0.35% hits. inhibition, % at 7.49 µM. HEK293T cells, Vif self-association by quenched fluorescence, imaging, 24 h. AID 602346; in the data active = inhibition above about 50%, passing the limit was not always enough
Each line names hits and unclear results; the compound was inactive in the other large screens. A selection: hits, their analogues and other compounds. The true share with any hit is near 3.4%.

Cc1ccc(C(=O)Nc2nn(C)c3cccc(F)c23)cc1	Vif inh 50
O=C(NNc1cccc(Cl)n1)C1CC1	none
CCOCC(=O)Nc1nc2ccc(C)cc2s1	none (no result: esBAF inh)
CC(C)(C)c1ccc(N2C(=O)Cc3c2nc(N)c(C#N)c3N)cc1	esBAF inh 51
O=C(C[C@@H]1CC[C@H](NC(=O)CN2CCOCC2)[C@@H](CO)O1)NCCc1ccncc1	none (no result: HSF1 inhib, HSF-1 act, Vif inh)
O=C(C=Cc1ccccc1)c1c[nH]c2ccccc2c1=O	esBAF inh inconclusive (no result: HSF1 inhib, HSF-1 act)
CCCSc1nc(N)nc(-c2cccs2)c1C#N	esBAF inh 48
Cc1nc2scc(-c3cccs3)c2c(=O)[nH]1	none
CCCNC(=O)N[C@H]1CC[C@@H](CC(=O)NCCc2ccccc2)O[C@H]1CO	none (no result: HSF1 inhib, HSF-1 act, Vif inh)
C[C@@H]1CN([C@@H](C)CO)C(=O)c2c(c3ccccc3n2C)-c2ccccc2CO[C@H]1CN(C)C(=O)Nc1ccc2c(c1)OCO2	esBAF inh 86.4 (no result: HSF1 inhib, HSF-1 act, Vif inh)
O=C(CCc1nc2ccccc2c(=O)[nH]1)NNC(=O)COc1ccccc1Cl	none
Cc1cc(C)c(C#N)c(SCC(=O)Nc2cc(C)on2)n1	esBAF inh 82.1 (no result: HSF1 inhib, HSF-1 act)
O=C(CNC(=S)N(CCCN1CCOCC1)Cc1cccs1)NCc1ccccc1Cl	HSF1 inhib -71
CN1C(=O)c2cc(NS(=O)(=O)c3ccc(F)cc3)ccc2OC[C@@H]2O[C@@H](CC(=O)NCC(F)(F)F)CC[C@@H]21	none (no result: HSF1 inhib, HSF-1 act, Vif inh)
Cc1ccccc1-c1noc(-c2ccccc2F)n1	esBAF inh 67, HSF-1 act 54 (no result: Vif inh)
COc1ccc(-c2csc3nc(-c4ccccc4OC)oc(=O)c23)cc1	HSF-1 act 91
COc1ccc(C(=O)Nc2ccc3c(c2)OC[C@@H](C)N(C(=O)C2CC2)C[C@@H](C)[C@H](OC)CN(C)C3=O)cc1	none (no result: HSF1 inhib, HSF-1 act, Vif inh)
Cc1cccc(N2CCN(C(=O)c3ccc4nc(N5CCCCC5)sc4c3)CC2)c1C	esBAF inh 61
CSc1nc(N)nc(SCC(=O)c2ccc(C)cc2)c1C#N	esBAF inh 61
CCCOc1ccc(NC(N)=O)cc1OCCC	HSF1 inhib -68 (no result: esBAF inh)
COc1ccc(-c2ccc([C@H]3[C@@H](CO)N(C(=O)C4CCOCC4)[C@H]3C#N)cc2)cc1	none (no result: HSF1 inhib, HSF-1 act, Vif inh)
CC(C)(C)c1ccc(OCc2ccc(C(=O)N3CCOCC3)o2)cc1	HSF-1 act 58
CCCCCn1c(N2CCN(c3cccc(Cl)c3)CC2)nc2c1c(=O)[nH]c(=O)n2C	HSF-1 act 111
C[C@@H]1CN([C@@H](C)CO)C(=O)Cc2cc(N(C)C)ccc2O[C@H]1CN(C)S(=O)(=O)c1cccs1	none (no result: HSF1 inhib, HSF-1 act, Vif inh)
COc1ccc(/C(C)=N/NC(=O)CNC(=O)COc2ccccc2)c(OC)c1	none
C[C@@H]1CCCCO[C@@H](CN(C)C(=O)Nc2cccc3ccccc23)[C@H](C)CN([C@H](C)CO)C(=O)c2cc(NC(=O)Nc3ccc(F)cc3)ccc2O1	none (no result: HSF1 inhib, HSF-1 act, Vif inh)
Cc1nc2ccc(Br)cc2c(=O)n1Cc1cccs1	HSF-1 act 54 (no result: esBAF inh)
O=C(N/N=C(\c1ccccc1)c1cccnc1)c1ccc(O)cc1	Vif inh inconclusive
Cc1cccc(S(=O)(=O)N(C)C[C@@H]2OCc3cnnn3CCCC(=O)N([C@@H](C)CO)C[C@H]2C)c1	none (no result: HSF1 inhib, HSF-1 act, Vif inh)
O=C(NCc1ccc(F)cc1)c1cc(C2CCCCN2C(=O)OCCF)on1 (centres undefined)	Vif inh 67 (no result: HSF1 inhib, HSF-1 act)
O=S(=O)(Cc1cc(-c2ccccc2Cl)no1)c1ccccc1	esBAF inh 53, HSF-1 act 72
COc1cccc(/C=C2\N=C(SC)SC2=O)c1OC	HSF-1 act 56
COc1cccc(Nc2ncnc3ccccc23)c1	esBAF inh 58
CCCOc1cccc(-c2cc(C(=O)NN)c3ccccc3n2)c1	none (no result: esBAF inh)
CCc1ccc(NC(=S)Nc2cccc3cnccc23)cc1	esBAF inh 62
